Screening data from PubChem BioAssay.
This is one part of a sample in which hits are shown more often than they occur.
Pf Dd2 growth = qHTS Primary assay for Inhibitors of Plasmodium falciparum Dd2 growth in vitro; Potency, µM (highest dose often 28.9 µM), without a hit: at the top dose activity, negative = inhibition, actives largely listed as inhibitors; hit rate 4.3% among 120,000; P. falciparum Dd2 growth, SYBR Green, 72 h; AID 1347417, 2020; active = well fitted inhibition curve with a large enough effect;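 note: plate controls were DMSO vehicle for no effect and reference drug for full effect; nearly all actives have a fitted effect of over 65% in size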
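Readout: SYBR Green fluorescence, 485 nm excitation, 535 nm emission, after ~16 h lysis at 37C. Before that, Dd2-infected red cells (2.5% hematocrit) grew 72 h with compound, 29 uM top final concentration.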
Starred values were filed as active, the others as inactive; [ ] = remark or other dose. Potency is the fitted concentration of half-maximal effect.

What do the screens show for `COc1cccc(C(=O)NCCC2CCN(C(=O)Nc3cccc(C)c3)CC2)c1`?
Pf Dd2 growth: inactive

How did COc1cccc(CCC(=O)NC(C)C(=O)N2CCN(c3ccccn3)CC2)c1 (stereo unspecified) do in these assays?
Pf Dd2 growth: inactive

What do the screens show for `Oc1ccccc1CN1C[C@H](O)C[C@H]1c1nc(-c2ccncc2)no1`?
Pf Dd2 growth: -8%[44.1 µM]

Results for CCCNC(=O)NCC1c2cc(OC)c(OC)cc2CCN1C(=O)NCC (stereo unspecified) ?
Pf Dd2 growth: -18%

Results for CCN(Cc1noc(C)n1)C(=O)C1CCC(=O)N(Cc2cccc(F)c2)C1 (stereo unspecified) ?
Pf Dd2 growth: -4%

How did CCN(CC)C[C@H]1CN2CC[C@H]1C[C@@H]2CNS(=O)(=O)c1ccc(Cl)cc1 do in these assays?
Pf Dd2 growth: -15%[44.1 µM]

Results for C#CCNC(=O)c1ccc2nccn2c1 ?
Pf Dd2 growth: 22%[44.1 µM]

What do the screens show for `CCCN1C(CC(C)C)=NS(=O)(=O)c2cc(NC(=O)c3cccs3)ccc21`?
Pf Dd2 growth: 0.11µM*

What do the screens show for `COc1ccc(C2(C(=O)N3CCC(n4cc(-c5nc(C)no5)nn4)CC3)CC2)cc1`?
Pf Dd2 growth: 3.2µM*

Results for Cc1ccc(NC(=O)C2CCN(C(=O)c3ncn4c3COC(c3ccccc3)C4)CC2)cc1C (stereo unspecified) ?
Pf Dd2 growth: inactive

What do the screens show for `COc1cccc(CNC(=O)CC2=C3CCCCC3NC2=O)c1OC` (stereo unspecified)?
Pf Dd2 growth: -13%

What do the screens show for `COc1cccc(CN2CCCC(C(=O)NCc3ccccc3)CCNC(=O)CC2)c1` (stereo unspecified)?
Pf Dd2 growth: 6.3µM*

What do the screens show for `CC1CCCN1c1ncnc2c1CN(C1CCCNCC1)C(=O)CN2C` (stereo unspecified)?
Pf Dd2 growth: 5%

What do the screens show for `Cc1csc(NC(=O)C2(C)COCc3cnc(Nc4ccccc4)nc32)n1` (stereo unspecified)?
Pf Dd2 growth: inactive

How did Cn1cc(-c2cnc3[nH]cc(CC(=O)Nc4ccc(N5CCOCC5)cc4)c3c2)cn1 do in these assays?
Pf Dd2 growth: 45%[44.1 µM]

What do the screens show for `Cc1cccc(-c2nc(CCNC(=O)Cc3ccc(F)cc3)cs2)c1`?
Pf Dd2 growth: inactive

How did O=C(NCCCN1CCCc2ccccc21)C1CCCCC(=O)N1Cc1ccccc1 (stereo unspecified) do in these assays?
Pf Dd2 growth: -24%

How did NCc1ccc(-c2nc(C3CCOC3)nn2Cc2ccccc2)cc1 (stereo unspecified) do in these assays?
Pf Dd2 growth: 4.5µM*

Results for COc1ccc(CNC(=O)O[C@H]2COCCN(c3nc4ccccc4s3)C2)cc1 ?
Pf Dd2 growth: inactive

Results for O=C(COc1ccc(F)cc1)N1CC(Oc2cccc(-c3nc(-c4ccccc4)no3)c2)C1 ?
Pf Dd2 growth: 2.2µM*

Results for Cc1ccc(C(=O)N2CCC3(C2)C(=NC2CCCCC2)NC(=O)N3c2cccnc2)cc1 (stereo unspecified) ?
Pf Dd2 growth: 16%

How did O=C1CCCN1CCCN1C(=O)[C@@H]2C[C@@H](O)CN2C2(CN(C3COC3)C2)C1=O do in these assays?
Pf Dd2 growth: 38%[44.1 µM]

Results for CC(C)(C)c1ccc(C(=O)N2CCCC(c3nc4c(nnn4Cc4cccc(F)c4)c(=O)[nH]3)C2)cc1 (stereo unspecified) ?
Pf Dd2 growth: 1.6µM*

How did COc1ccccc1C(=O)N1CCC2(CC(C(C)C)=NO2)C1 (stereo unspecified) do in these assays?
Pf Dd2 growth: 14%

What do the screens show for `CC[C@H]1CN(C(=O)Nc2cccc(C(F)(F)F)c2)CC[C@H]1CC(=O)NCc1ccc(F)cc1`?
Pf Dd2 growth: inactive

Results for Cc1ccc2c(C(=O)N3CCN(C4CCCCC4)CC3)cc(NC(=O)C(C)C)cc2n1 ?
Pf Dd2 growth: 0%

What do the screens show for `COc1cccc([S+](=O)([O-])N2CCC3(CC2)CC(=O)c2ccccc2O3)c1`?
Pf Dd2 growth: inactive

How did COc1ccc(CN2CCCCC23Cc2ccccc2CN(C(C)=O)C3)cc1 (stereo unspecified) do in these assays?
Pf Dd2 growth: 25%

What do the screens show for `c1csc(CN2CC[C@H](c3nc4ccccc4[nH]3)C2)c1`?
Pf Dd2 growth: inactive

Results for CCc1nc2c(c(-c3ccc(OC)cc3)n1)CN([S+](=O)([O-])c1cccc(OC)c1)CC2 ?
Pf Dd2 growth: -24%

How did Cc1ccc(C(=O)N2CCn3c(nnc3-c3ccccc3)C2)cc1 do in these assays?
Pf Dd2 growth: inactive

How did Cc1nc(N2CCC(C(O)c3nccn3C)CC2)c2sccc2n1 (stereo unspecified) do in these assays?
Pf Dd2 growth: -1%

What do the screens show for `COc1cc2c(cc1Oc1ccccc1)NC(=O)C21CCN(C(=O)Cc2ccccc2)CC1`?
Pf Dd2 growth: -11%

Results for COc1ccc(C2C(C(=O)OC(C)(C)C)=C(C)N=C3SC=C(CC(=O)NCC4CC4)N32)cc1OC (stereo unspecified) ?
Pf Dd2 growth: -30%

How did COc1ccc(CC(=O)N2CCc3nc(C4CC4)nc(-c4ccc(Cl)cc4)c3C2)cc1 do in these assays?
Pf Dd2 growth: inactive

Results for CCOc1ccc(C(=O)Nc2cc3c(cc2N2CCCC2)n(C)c(=O)c(=O)n3C)cc1OCC ?
Pf Dd2 growth: -16%

How did N#Cc1ccccc1CN1CCCCCCNC(=O)[C@@H]2CCC[C@@H]21 do in these assays?
Pf Dd2 growth: 2.8µM*

How did CN(Cc1ccc2nonc2c1)C(=O)C1CCN(C(=O)C2CCCC2)CC1 do in these assays?
Pf Dd2 growth: -22%

How did Nc1nc(C2CC(NC(=O)c3cnn(Cc4ccccc4)c3)C2)cc(=O)[nH]1 (stereo unspecified) do in these assays?
Pf Dd2 growth: 12%

What do the screens show for `CCCNC(=O)N1C[C@@H]2C(=O)N(C(CC)c3cccs3)C(=O)[C@@H]2C1` (stereo partly specified)?
Pf Dd2 growth: 0%

How did COCC(=O)NCC1c2cc(OC)c(OC)cc2CCN1C(=O)Nc1cccc(F)c1 (stereo unspecified) do in these assays?
Pf Dd2 growth: inactive

How did Cc1nc(C)c(CN(C)C2CCCN(CCc3ccccc3)C2)nc1C (stereo unspecified) do in these assays?
Pf Dd2 growth: -16%

Results for C=C[C@H]1CN2CC[C@H]1C[C@@H]2CNCc1ccc(N(C)C)cc1 ?
Pf Dd2 growth: inactive

What do the screens show for `O=C(c1nnn2c1COC(c1ccccc1)C2)N1CCN(C(=O)c2cccc3[nH]ccc23)CC1` (stereo unspecified)?
Pf Dd2 growth: -9%

What do the screens show for `Cc1ccc(OCC(=O)N2CCC(c3noc(-c4ccccc4)n3)C2)cc1` (stereo unspecified)?
Pf Dd2 growth: 14%[5.79 µM]

What do the screens show for `CCN(Cc1ccccc1)Cc1c(O)ccc2c(=O)c(-c3ccccc3)c(C(F)(F)F)oc12`?
Pf Dd2 growth: 6.3µM*

What do the screens show for `O=C(NC1CCN(c2cc(-c3ccc(F)cc3)[nH]n2)C1)c1ccc(F)cc1Cl` (stereo unspecified)?
Pf Dd2 growth: inactive

What do the screens show for `COCCNC(=O)C[C@@H]1O[C@H](CNCc2cccc(Cl)c2)[C@@H](O)[C@H]1O`?
Pf Dd2 growth: 23%[44.1 µM]

How did COc1cc(=O)n2c(c1C(=O)Nc1ccc(Br)cc1)CCCC2 do in these assays?
Pf Dd2 growth: -18%

What do the screens show for `Cc1noc(-c2cccc(OC3CN(C(=O)NC4CCCC4)C3)c2)n1`?
Pf Dd2 growth: inactive[5.79 µM]

How did CN(C)CCN1CC2(CCCN(C(=O)CN(C)c3ccccc3)C2)CCC1=O (stereo unspecified) do in these assays?
Pf Dd2 growth: -2%

How did CCCN1C(=O)C(CC(=O)N2CCCC(C)C2)Sc2ncccc21 (stereo unspecified) do in these assays?
Pf Dd2 growth: -12%
